Among the data in PubChem BioAssay (NCATS) are max response, outcome and Potency values, retold here.

The subject of one assay is CRL-7250. Briefly: Cytotoxic Profiling of Annotated Libraries Using Quantitative High-Throughput Screening (AID 1296008). Also: potency is read from the fitted curve at half-maximal effect. As to max response: % is scaled to controls: 0 for no effect and ±100 for the full control effect. The settings on record: Five cell lines viability, CellTiter-Glo ATP luminescence, 48-72 h; max response: hits give low values. The method in brief:
(§1)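 Compounds were pin-transferred onto cells and incubated 48 or 72 hr at 37 degree Celsius, 95% humidity. CellTiter-Glo was added, plates sat 10 min at room temperature, then ATP-coupled luminescence was imaged as the viability read-out.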
Background: In ATP-based viability assays light output follows the ATP content of the culture.

In a further assay the test system is HEK293. The description is as above. The settings on record: Five cell lines viability, CellTiter-Glo ATP luminescence, 48-72 h; max response: hits give low values. The method in brief: as §1
The test system of assay [1] is HaCat. The description is as above. The settings on record: Five cell lines viability, CellTiter-Glo ATP luminescence, 48-72 h; max response: hits give low values. The method in brief:
as §1

The test system of the next assay is KB-3-1. The assay is described as above. The settings on record: Five cell lines viability, CellTiter-Glo ATP luminescence, 48-72 h; max response: hits give low values. The essentials:
as §1

A further assay concerns NIH3T3. The description is as above. The settings on record: Five cell lines viability, CellTiter-Glo ATP luminescence, 48-72 h; max response: hits give low values. The essentials: as §1
The subject of assay [2] is HACAT. Briefly: qHTS assay to identify novel small-molecules to repurpose for Merkel cell carcinoma treatment (AID 1296009). The settings on record: MCC and control cell lines, CellTiter-Glo viability, 72 h; at 44.8 µM (top of the series) unless noted. The method in brief:
(§2)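 qHTS format: cells treated with library compounds in DMSO across 8 (NPC) or 11 (MIPE) concentrations. Readout after 72 hr at 37 degree celsius was CellTiter-Glo luminescence.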
A general note: Quantitative high-throughput screening tests each substance at several concentrations.

The test system of another assay is MCC-13. Described as above. The settings on record: MCC and control cell lines, CellTiter-Glo viability, 72 h; series mostly up to 46 µM. The essentials:
as §2

For another assay, the system named is MCC-26. The description is as above. The settings on record: MCC and control cell lines, CellTiter-Glo viability, 72 h; series mostly up to 46 µM. The method in brief:
as §2

The test system of the next assay is W2. Put plainly: qHTS profiling for inhibitors of Plasmodium falciparum proliferation (AID 504749). Also: potency is read from the fitted curve at half-maximal effect. The settings on record: P. falciparum in erythrocytes, SYBR Green DNA, 72 h; series mostly up to 28.7 µM. The essentials: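 Parasite proliferation within erythrocytes, 72 h exposure. Endpoint: SYBR Green I fluorescence after overnight lysis at room temperature. Controls: 0.29 uM artemisinin, DMSO.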

Another assay concerns HEK293T. Briefly: qHTS assay to identify novel small-molecules to repurpose for Merkel cell carcinoma treatment (AID 1296009). The settings on record: MCC and control cell lines, CellTiter-Glo viability, 72 h; at 44.8 µM (top of the series) unless noted. The method in brief:
as §2

Where “and” joins values, the source holds several entries; their conditions need not be identical. Identical values can stand only once. Inconclusive results are not listed. Where a structure was tested more than once in an assay, its records may differ in their call. Values without a mark were called inactive. Calls of active or inactive are those of the source. Calls follow the shape of the dose curve; as a rule, active = well fitted inhibition curve with a large enough effect; inconclusive = small, poorly fitted or top-dose-only effect; inactive = flat fitted curve, though single readings scatter.
Also: nearly all actives have a fitted effect of over 60% in size.

In the case of `O=C(c1ccccc1)c1ccc2n1CCC2C(=O)O` (centres undefined), the max response was -6.97% and 1.24% in the assay with CRL-7250; 1.29% and -15.1% in the assay with HEK293; 1.88% and -12.7% and 3.64% in the assay with KB-3-1; -2.4% and -6.59% with NIH3T3. For the same compound, the result with HaCat [1] and in the assay on HACAT [2] was inactive. Also, the Potency entry in the assay on MCC-13 and in the assay with MCC-26 was “inactive” throughout.

With `CC(C)c1ccc2oc3nc(N)c(C(=O)O)cc3c(=O)c2c1`, the call with CRL-7250, in the assay with HaCat [1] and in the assay with HACAT [2] was inactive. The max response was 4.19% and -0.504% in the assay on HEK293; -17.6% with HaCat [1]; -24.8% and -20.9% in the assay on NIH3T3. The Potency result in the assay with MCC-13 and in the assay with MCC-26 was “inactive” throughout.

As for `CCN(CC)CCOc1ccc(Cc2ccccc2)cc1`, the max response was -29.7% in the assay on CRL-7250; -17.2% in the assay with HaCat [1]; -7.39% and -3.92% with KB-3-1; -6.6% in the assay with NIH3T3. In the assay on HEK293, the Potency is 8.33 µM (active). For the same compound, the compound was called inactive in the assay with HaCat [1] and in the assay with HACAT [2]. Moreover, the Potency entry in the assay with MCC-13 and with MCC-26 was “inactive” each time.

With `Cc1cc(=O)c2c(O)c3c(O)cc(=O)c4c3c3c(cc(O)c1c23)C(C)(C)C=4O`, the Potency was 1.35 µM (active) with W2; 3.66 µM (active) and 13.2 µM (active) in the assay with CRL-7250; 2.59 µM (active) and 3.72 µM (active) in the assay with HEK293; 1.3 µM (active) in the assay on HaCat [1]; 11.6 µM (active) and 23.5 µM (active) in the assay with KB-3-1. For the same compound, the compound was classed as inactive with HaCat [1] and with HACAT [2]. Moreover, the max response in the assay with NIH3T3 is -0.918%. Moreover, the Potency entry with MCC-13 and in the assay with MCC-26 was “inactive” in each case.

As to `OC(CN1CCN(c2cccc(Cl)c2)CC1)C(c1ccccc1)c1ccccc1` (centres undefined), the max response in the assay on CRL-7250 was -4.87%; in the assay on HaCat [1], -65.8% and -1.92%; with KB-3-1 it was -12.1% and -1.2%; in the assay on NIH3T3, -14.3%. Further, in the assay with HEK293, the Potency is 9.35 µM (active). Further, the compound was classed as inactive with NIH3T3. Further, the Potency entry in the assay with MCC-13 and with MCC-26 was “inactive” in each case.

For the compound `O=C(O)c1cccnc1Nc1cccc(C(F)(F)F)c1`, the Potency entry with W2, in the assay with MCC-13 and with MCC-26 was “inactive” throughout. Moreover, the max response was -6.42% and -10.2% with CRL-7250; -4.95% with HEK293; 1.64% in the assay on HaCat [1]; 5.86% and -3.77% with KB-3-1; -31.9% with NIH3T3. In addition, the outcome in the assay on HaCat [1], in the assay with NIH3T3 and in the assay on HACAT [2] was inactive.

For the compound `CCOC(=O)c1c(C)n(C)c2ccc(O)cc12`, the Potency result in the assay on W2, in the assay on MCC-13 and in the assay on MCC-26 was “inactive” each time. Also, the max response is 3.97% and 0.808% with CRL-7250; 0.41% and 2.4% in the assay on HEK293; 4.97% in the assay on HaCat [1]; -7.66% and 1.23% in the assay on KB-3-1; -5.37% in the assay with NIH3T3. The result with HaCat [1], in the assay on NIH3T3 and in the assay on HACAT [2] was inactive.

As to `CC1(C)C(=O)N(CCN2CCC(C(=O)c3ccc(F)cc3)CC2)c2ccccc21`, the max response with CRL-7250 is 0.499%; in the assay on HaCat [1], -16.9%; in the assay on KB-3-1, 2.39%; with NIH3T3 it was -5.82%. Also, the call in the assay with HEK293 and in the assay with HEK293T was inactive. In addition, the Potency entry in the assay with MCC-13 and in the assay with MCC-26 was “inactive” each time.

Regarding `COc1cc2c(N3CCN(C(=O)Nc4ccc(OC(C)C)cc4)CC3)ncnc2cc1OCCCN1CCCCC1`, the max response with CRL-7250 is -25.9% and -20.4%; in the assay on HaCat [1], 3.85% and 0.506%; in the assay with KB-3-1 it was -30.9% and -5.38%; in the assay on NIH3T3, -26.1%. Besides, the Potency in the assay with HEK293 was 18.7 µM (active). The Potency result in the assay on MCC-13 and with MCC-26 was “inactive” throughout.

On to `CN(C)CCCC1(c2ccc(F)cc2)OCc2cc(C#N)ccc21` (centres undefined), for which the max response is -4.07% in the assay with CRL-7250; -24.9% with HEK293; -6.25% and -3.5% in the assay with HaCat [1]; -8.3% and 1.59% in the assay on KB-3-1; -3.81% and 4.08% in the assay on NIH3T3. Besides, the Potency result in the assay on MCC-13 and in the assay on MCC-26 was “inactive” throughout.

With `CCOc1cc(CC(=O)N[C@@H](CC(C)C)c2ccccc2N2CCCCC2)ccc1C(=O)O`, the Potency result with W2, with MCC-13 and with MCC-26 was “inactive” throughout. Besides, the compound was called inactive in the assay on CRL-7250, in the assay with HEK293, in the assay on HaCat [1], with HACAT [2] and with HEK293T. For the same compound, the max response in the assay on NIH3T3 was 4.08%.

Regarding `CCOC(=O)C(C)Oc1cccc2c(=O)n(CC(=O)Nc3ccc4c(c3)OCCO4)ccc12` (centres undefined), the max response is 3.46% with CRL-7250, -23.2% with HEK293 and 0.733% with NIH3T3. For the same compound, the compound was classed as inactive in the assay with HaCat [1], in the assay on KB-3-1 and with HACAT [2]. Moreover, the Potency result in the assay with MCC-13 and in the assay with MCC-26 was “inactive” in each case.

As for `O=c1c(O)c(-c2cc(O)c(O)c(O)c2)oc2cc(O)cc(O)c12`, the max response with CRL-7250 was 3.08%; in the assay with HEK293, -2.69%; in the assay with KB-3-1, 2.62%; in the assay with NIH3T3, -26.9%. Moreover, the outcome in the assay on HaCat [1] and with HACAT [2] was inactive. Moreover, the Potency result in the assay on MCC-13 and in the assay on MCC-26 was “inactive” throughout.

`CC(C)c1ccc2c(c1)c(SC(C)(C)C)c(CC(C)(C)C(=O)O)n2Cc1ccc(Cl)cc1`: the max response with CRL-7250 is -29.4%; in the assay with HEK293 it was -2.03%; in the assay on HaCat [1] it was -20.8%; in the assay with KB-3-1, -8.99%. In the assay on NIH3T3, the call was inactive. Besides, the Potency result with MCC-13 and with MCC-26 was “inactive” throughout.
